Screening data deposited in PubChem BioAssay by National Center for Advancing Translational Sciences (NCATS).
BRCA1 expr up – BRCA1 expression activation; MCF7-BRCA1-FFLuc reporter, luminescence, 48 h; response scale: scaled: vehicle 0%, 10 µM genistein 100%; Potency, µM (titrated, usually from 46.1 µM), without a hit: at the highest dose activation, hits mostly activators; 380,000 tested, 1.1% active; AID 624202; further: potency means the concentration at half of the fitted maximal effect; nearly all actives have a fitted effect of over 80% in size
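Luminescence from a BRCA1-driven firefly luciferase in MCF7 cells was the read-out, taken 15 min after substrate addition following 48 h compound exposure at 37 °C. Data were normalized to a 10 microM genistein control and DMSO vehicle.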
ELG1 repair inh – blocks ELG1-dependent DNA repair in HEK293T cells; HEK293T ELG1-luciferase reporter, luminescence, 16 h; DNA damage induced by 5-fluorouridine; Potency, µM (top dose mostly 46.1 µM), for the others: at the highest dose activity change, negative = inhibition, actives largely listed as inhibitors; 330,000 tested, 2.3% active; AID 504467; further: potency means the concentration at half of the fitted maximal effect; on the % scale 0 is the no-effect control and ±100 the full control effect; nearly all actives have a fitted effect of over 55% in size
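Quantitative HTS, concentration-response format. 2,000 cells/well co-treated with 5-fluorouridine and compound, 16 hr in 5% CO2 at 37 °C; ONE-Glo luminescence read after 30 min.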
IL2 activator – activators of IL-2; IL-2 activation reporter assay, cell-based qHTS; stimulated with anti-CD3/CD4/CD28 beads; in transgenic mouse T cells; activation, % (series mostly up to about 46 µM); 360,000 tested, 0.065% active; AID 652025; in the data active means activation above about 50%; inconclusive means mostly about 30% to 49%; further: 0% is about no effect
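First, unstimulated transgenic mouse T cells were exposed to compound for 60 min. Next, anti-CD3/anti-CD4-coated beads with anti-CD28 were added. Finally, after 18 h at 37 degrees C, EGFP and DsRed were imaged.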
Nrf2 ARE act – Nrf2 pathway activation | 410,000 tested, 0.31% active | AREc32 ARE-luciferase reporter (MCF7-derived line), luminescence, 24 h | Potency, µM (doses to about 46.1 µM), for inactives: at the highest dose activation, usual class: activators; further: potency means the concentration at half of the fitted maximal effect; % of control where 0% means no effect; nearly all actives have a fitted effect of over 65% in size
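Reporter line AREc32 (ARE-Fluc), seeded overnight in OPTI-MEM with 5% FBS; compound pin-transferred, 24 hr at 37 deg C, 5% CO2; luminescent read-out.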
Numbers without * were called inactive; ? = inconclusive; · = not tested or not shown; [ ] = dose if it differs, or a comment. Shown are actives, neighbours in structure and some others; about 3.1% of the full set was active somewhere. Unless noted, the call rests on the fitted dose curve; in most records, active means well fitted curve in the direction sought with a large enough effect; inconclusive means small, poorly fitted or top-dose-only effect, or another doubt; inactive means no such curve, though single readings can be large; an effect the other way counts as inactive or inconclusive.

SMILES	BRCA1 expr up	ELG1 repair inh	IL2 activator	Nrf2 ARE act
OC[C@@H]1CN(CCc2ccccc2)C[C@H](n2cnc3c(NCc4ccc(F)cc4)ncnc32)O1	-14%	·	0	3%
COc1cccc(NC(=O)c2ccc(CN3CCOCC3)cc2)c1	11µM*	?	0	2%
Cc1nnc(-c2ccc(N3CCCCCC3)c([N+](=O)[O-])c2)o1	22µM*	5%	2	8%
CCOc1ccc(-n2c(=O)c3c(C)c(C(=O)N(C)C)sc3n(CC(=O)Nc3c(C)cc(C)cc3C)c2=O)cc1	·	·	·	-1%
CCNCc1nc2cc(OC)c(OC)cc2c(=O)[nH]1	0%	-2%	-2	-1%
Cc1c(C(=O)O)cccc1-c1ccc(C=O)o1	7.9µM*	?	0	2%[9.22 µM]
CC(C)(CC(=O)OCC(=O)Nc1ccccc1F)CC1=NS(=O)(=O)c2ccccc2N1	0%	9.2µM*	-5	-1%
Cc1cc(C)c(S(=O)(=O)/N=C2/C=C(Sc3ncn[nH]3)C(=O)c3ccccc32)cc1C	-91%	21µM*	-1	-4%
CCOc1nc(Nc2ccc(OC)c(Cl)c2)nc(N2CCN(c3ccc(OC)cc3)CC2)n1	-29%	18µM*	-2	5%
Cc1cccc(NC(=O)c2ccc3c(O)c(S(=O)(=O)c4ccccc4)c(=O)[nH]c3c2)c1C	·	·	·	0%
COc1ccc2c(c1)c1c(c(=O)n(-c3cc(Cl)ccc3C)c(=O)n1CC(=O)N1CCCC1)n2C	8%	·	·	-1%
N/C(=N\OC(=O)CCC1CCCC1)c1ccccn1	7.1µM*	?	-1	0%
CC(=O)Nc1ccc2nc(C3CC3)n(Cc3ccc(Cl)cc3)c(=O)c2c1	?	?	0	6%
Cc1cc(OCCCSc2nc(-c3ccc(C(C)(C)C)cc3)nc3cc(=O)[nH]n23)ccc1Cl	·	·	·	0%
COc1ccc(Cc2c(-c3ccc(F)cc3)nc3ccc(Br)cn23)c(C)c1	8.9µM*	·	0	7%
COc1ccc([N+](=O)[O-])cc1NC(=O)C(C)Sc1ccccc1 (configuration not stated)	-17%	2%	-1	0%[9.22 µM]
COc1ccccc1N1CCN(c2ncnc3sc(C(=O)NCC4CCCO4)c(C)c23)CC1 (configuration not stated)	0%	9.2µM*	-4	0%
CCc1ccc(NC(=O)c2ccc3[nH]c(C)c(C)c3c2)cc1	·	·	·	5%
CCOC(=O)c1c(N)c2cc([N+](=O)[O-])ccc2n1C	45%	28%	1	4%
Cc1ccc(S(=O)(=O)N(C)CCN(C)c2nc(-c3cccs3)nc3ccccc23)cc1	10%	·	·	·
O=C(N/N=C/c1c(F)c(F)c(F)c(F)c1F)c1cc(-c2ccccc2)nc2ccccc12	0%	-6%	-2	0%
O=C(O)c1cc(N/N=C/c2c[nH]c3ccccc23)ccc1Cl	3.2µM*	?	0	6%
CC1(C)CC(N2CCCC2)=CC(=[N+]2CCCCC2)C1	-35%	1.2µM*	-2	0%
Cc1ccc(NS(=O)(=O)c2cc(NC(=O)c3ccc4c(c3)NC(=O)CS4)ccc2C)c(C)c1	-97%	18µM*	1	3%
CCCCNC(=O)COC(=O)c1c2c(nc3ccccc13)/C(=C\c1cccs1)CC2	-73%	·	-1	3%
SMILES	BRCA1 expr up	ELG1 repair inh	IL2 activator	Nrf2 ARE act
O=c1c2ccccc2nnn1-c1ccc(Br)cc1	4.5µM*	?	-1	6%
O=S(=O)(Nc1ccc(F)c(C(F)(F)F)c1)c1ccc(N2CCCCS2(=O)=O)cc1	·	·	·	-1%
O=C(NCCCc1ccccc1)c1cccc(Br)c1	13µM*	·	1	2%
Cc1cc(C(=O)CSc2ccc(Cl)cc2)cc(C)c1OC(=S)N(C)C	5µM*	?	0	5%
COc1ccc(OC)c2c1C(=O)C(Cl)=C(Cl)C2=O	-86%	21µM*	-4	-1%
COC(=O)c1cc2oc3ccccc3c2n1Cc1c(F)cccc1Cl	·	·	·	0%
O=C1c2ccccc2C(=O)N1CCCCN(C(=O)c1cc2ccccc2oc1=O)c1ccc(Cl)cc1	-6%	23µM*	1	0%
C/C(Cc1ccccc1)=N\NC(=O)c1ccccn1	2.2µM*	?	0	0%
COC(=O)c1ccccc1NC(=S)N(Cc1ccc2c(c1)OCO2)Cc1cc2ccc(C)cc2[nH]c1=O	-19%	5.8µM*	0	3%
Cc1cccc(C)c1NC(=O)CN(C)CC(=O)Nc1sc2c(c1C(N)=O)CCC2	-28%	7.3µM*	-4	0%
O=C(CCCCCNC(=O)c1ccccc1Br)N=Nc1c(O)[nH]c2ccccc12	-17%	9.2µM*	0	4%
CCCOc1cccc(C2c3c(-c4ccccc4O)n[nH]c3C(=O)N2Cc2ccco2)c1 (configuration not stated)	·	·	·	-5%
CN(C)c1ccc(/C=C/c2ccc3cc(N)ccc3n2)cc1	-74%	·	·	·
CCCCN(C)C(=O)c1ccc(Nc2nc(C(N)Cc3ccc(C(F)(F)F)cc3)cs2)nc1 (configuration not stated)	-35%	·	0	-3%
Cc1ccc2oc3c(c(=O)c2c1)C(c1ccccc1F)N(c1ccccn1)C3=O (configuration not stated)	·	·	·	-1%
CN(C)S(=O)(=O)Nc1ccc(-c2cn3ccsc3n2)cc1	11µM*	·	·	1%
CCOC(=O)CCCc1ccc(/C(C)=N/NC(N)=S)cc1	-34%	9.2µM*	-4	11%
CCCCc1ccc(-n2nc3cc(Cl)c(NC(=O)c4ccc(OC)cc4)cc3n2)cc1	39%	·	·	-1%
O=C(CSc1nc2nn(-c3ccccc3)c(=O)c-2c2n1CCCCC2)c1ccc(O)c(O)c1	-25%	18µM*	0	-1%
O=C(C1CCC1)N1CCc2cc(S(=O)(=O)NCCc3ccccc3)ccc21	-2%	·	·	3%
CCCCCCCCN1C(=O)[C@H](CC(=O)NCCC(C)C)C[C@@]2(C(=O)OC)CCCCC=C12	-40%	·	-1	-2%
O=C(CSc1nc2cc(Cl)ccc2o1)Nc1ccc(N2CCOCC2)cc1	13µM*	?	-5	0%
CC(C)(C)NC(=O)C1C(c2ccccc2)=Nc2ccccc2N1C(=O)c1ccc(C(F)(F)F)cc1 (configuration not stated)	·	·	0	·
CCCn1nc(NC(=O)c2ccccn2)c2cc3cc(C)ccc3nc21	11µM*	?	3	0%
Cc1ccc(NC(=O)CSc2ncc3c(n2)-c2ccccc2N(C)S3(=O)=O)c(Cl)c1	·	·	·	4%
Clc1ccccc1N1CCN(c2ncnc3c2c(-c2ccccc2)cn3-c2ccccc2)CC1	·	·	·	2%
